# Reference: PubChem BioAssay AID463173 (ICCB-Longwood Screening Facility, Harvard Medical School, 2010)
# In all, about 52,000 compounds went through this assay and about 1,700 (3.3%) were called active. Cut-off read from the data, not from the text of the source: active = survival mostly below about 52% (no sharp cut-off); inactive = mostly above about 56%. The full list was thinned out, with actives kept by preference.
# Tested on: Wild type
# Experiment: S. aureus survival, RN4220 and DeltatarO strains – OD600, teichoic acid synthesis inhibitors, primary screen (AID 463173)
# Conditions: S. aureus RN4220 wild type/DeltatarO growth, OD600, 18 h, hits give low values, screened at 18.75 µg/mL (by protocol)
row,SMILES,survival
1,CCCCOc1ccc(CNC(=O)c2cc3n(n2)CCCN(Cc2ccc(C)cc2)C3=O)cc1,63% (inactive)
2,COc1ccc(Cl)cc1NC(=O)c1cnc(SC)nc1-c1ccccc1,22% (inactive)
3,COc1ccc2c(c1)c1c(c(=O)n(-c3ccccc3C)c(=O)n1CC(N)=O)n2C,82% (inactive)
4,CCN(CC)S(=O)(=O)c1ccc2c(c1)N(CC(=O)Nc1cccc(C)c1C)C(=O)C1CCCN21 (stereo not given),-4% (active)
5,Cn1c(-c2ccccc2)cnc1NCc1ccccc1O,60% (inactive)
6,COc1ccc(CC(=O)NCCc2csc3nc(-c4ccccc4F)nn23)cc1,55% (inactive)
7,CCc1cccc(NC(=O)Cn2c(=O)n(CCc3ccc(OC)c(OC)c3)c(=O)c3ccccc32)c1,124% (inactive)
8,CCCCn1cnc2cc(NC(=O)c3cc(OC)c(OC)c(OC)c3)ccc21,79% (inactive)
9,CC(C)Oc1ccc(CNC(=O)c2sc3ncccc3c2-n2cccc2)cc1,64% (inactive)
10,O=C(CS(=O)(=O)c1cccc2nsnc12)NCc1ccccc1Cl,136% (inactive)
11,CCC(Oc1ccc(F)cc1)C(=O)Nc1nc2c(s1)CCCC2 (stereo not given),76% (inactive)
12,Cc1cccc(N2CCN(C(=O)Cn3c(=O)c4cccn4c4ccc(F)cc43)CC2)c1C,85% (inactive)
13,CN1CCN(C(=O)C(=O)Nc2c3c(nn2-c2ccc(Cl)cc2)CSC3)CC1,71% (inactive)
14,Cc1cccc(NC(=O)C(=O)NCCc2csc(-c3ccc(F)cc3)n2)c1C,75% (inactive)
15,Cc1ccc(Cl)cc1N1CCN(C(=O)C2CCCN(Cc3nc(-c4cccc(Cl)c4)oc3C)C2)CC1 (stereo not given),84% (inactive)
16,Cc1ccc2onc(CC(=O)Nc3ccc(C(C)C)cc3)c2c1,85% (inactive)
17,Cc1ccc(C)n1-c1cccc2cccnc12,103% (inactive)
18,CCOC(=O)c1c(Nc2cccc(O)c2)nnc(-c2ccccc2)c1-c1ccccc1,44% (inactive)
19,CCc1ccc(CNC(=O)C2CCN(C(=O)c3ccc(-n4c(C)cc5ccccc54)s3)CC2)cc1,81% (inactive)
20,CN(C)c1ccc(C(CNS(=O)(=O)c2ccc(F)cc2)N2CCc3ccccc32)cc1 (stereo not given),0% (active)
21,Cc1ccc(S(=O)(=O)CC(=O)N2CCN(c3nc4c(F)cccc4s3)CC2)cc1,-6% (active)
22,Cc1ccc(NC(=O)CC(c2ccc(F)cc2)N2Cc3ccccc3C2=O)cc1C (stereo not given),88% (inactive)
23,COc1ccc2sc(N(Cc3cccnc3)C(=O)c3cccs3)nc2c1,64% (inactive)

row,SMILES,survival
1,Cc1ccn2c(Nc3ccc4c(c3)OCCO4)c(-c3ccc(C)o3)nc2c1,75% (inactive)
2,Cc1cc(S(=O)(=O)Nc2ccc(O)c(Sc3nc4ccccc4s3)c2)ccc1Cl,-2% (active)
3,CN1CCc2c(sc3nc(=S)[nH]c(N)c23)C1,109% (inactive)
4,CCc1nc(SCc2ccccc2)[nH]c(=O)c1C,102% (inactive)
5,CCCCn1cc(S(=O)(=O)c2ccc(Cl)cc2)c(=O)c2cc(F)c(N3CCCCC3)cc21,105% (inactive)
6,CCCN1CCN(CCCNC(=O)c2ccc3c(c2)sc2nc(-c4ccc(OC)cc4)cn23)CC1,81% (inactive)
7,CC(=O)NCCc1nc2ccccc2n1CCCCOc1ccc(Cl)cc1,95% (inactive)
8,Cc1cccc2sc(N3CCN(C(=O)CS(=O)(=O)c4ccc(F)cc4)CC3)nc12,73% (inactive)
9,CNC(=S)N(Cc1cccnc1)Cc1cc2cc(OC)ccc2[nH]c1=O,112% (inactive)
10,O=C(CC1N=C2c3ccccc3N=C(SCC(=O)Nc3cccc(Cl)c3)N2C1=O)NCc1cccs1 (stereo not given),82% (inactive)
11,O=C1CS(=O)(=O)C2(C(=O)N(Cc3ccccc3)c3ccccc32)N1c1ccccc1 (stereo not given),132% (inactive)
12,CCOc1ccc(-n2c(SCC(=O)Nc3cc(C)on3)nc3c([nH]c4ccccc43)c2=O)cc1,69% (inactive)
13,COc1ccc(N2CCN(CC(=O)c3ccc(OC)c(OC)c3)CC2)cc1,106% (inactive)
14,CCc1ccccc1NC(=O)Cn1nnc(C(=O)NCc2ccccc2Cl)c1N,-3% (active)
15,CCCNC(=O)c1cc2n(n1)CCCN(Cc1ccc(C)cc1)C2=O,129% (inactive)
16,Cc1ccc(Cn2c(CO)cnc2SCC(=O)NCc2ccccc2Cl)cc1,80% (inactive)
17,COc1ccccc1C(=O)Nc1ccc(C(=O)OCc2cc(=O)n3ccsc3n2)cc1,72% (inactive)
18,CCOC(=O)c1c(S(=O)(=O)N2CCCC(C(=O)N3CCN(c4cc(C)ccc4C)CC3)C2)c(C)n(C)c1C (stereo not given),72% (inactive)
19,COc1ccc(/C=C(/C#N)c2nc(-c3ccc(-c4ccccc4)cc3)cs2)cc1,66% (inactive)
20,CCC(C(=O)OCc1cc(=O)n2nc(CCOC)sc2n1)c1ccccc1 (stereo not given),136% (inactive)
21,COc1cccc(-c2cnc(NCc3ccccc3Cl)n2C)c1,70% (inactive)
22,Cc1ccccc1CN1CCCN(CC(=O)Nc2ccc3c(c2)OCCO3)S1(=O)=O,72% (inactive)
23,Cc1ccc(C)c(N2CCN(c3nc4ccccc4c(=O)n3-c3ccccc3)CC2)c1,10% (active)

row,SMILES,survival
1,CN(C(=O)Nc1cn(C)c(=O)c2ccccc12)c1ccccc1,-6% (active)
2,COc1ccc(-c2nn3c(=O)cc(CN4CCN(C(=O)/C=C/c5ccccc5)CC4)nc3s2)cc1,72% (inactive)
3,CCC(C)Sc1oc(-c2ccco2)nc1S(=O)(=O)c1ccc(Cl)cc1 (stereo not given),25% (inactive)
4,COc1ccc(C(=O)N(Cc2cc(OC)c(OC)c(OC)c2)C2CCS(=O)(=O)C2)cc1Cl (stereo not given),86% (inactive)
5,CCN(CC)C(=O)c1ccc(Nc2nnc(-c3ccc(C)c(S(=O)(=O)NC)c3)c3ccccc23)cc1,79% (inactive)
6,CC(C)c1ccc(NC(=O)Cn2c(=O)oc3cc(S(=O)(=O)N4CCCC4)ccc32)cc1,124% (inactive)
7,Cc1nn(CCC(=O)N2CCN(c3ccccc3)CC2)c(C)c1S(=O)(=O)N1CCCC1,-6% (active)
8,CCc1ccccc1NC(=O)c1cc(S(=O)(=O)N2CCC(C)CC2)cn1C,22% (inactive)
9,Cc1cccc(OCCCn2c(CCNC(=O)C3CCCCC3)nc3ccccc32)c1,34% (inactive)
10,COc1cccc2cc(C(=O)Nc3ccc(CC(=O)O)cc3)c(=O)oc12,73% (inactive)
11,Cc1ccc(CNC(=O)C(=O)Nc2c3c(nn2-c2ccccc2)CSC3)cc1,82% (inactive)
12,Cc1cc(F)ccc1NC(=O)C1CCCN(C(=O)c2cnn(-c3ccccc3)c2-n2cccc2)C1 (stereo not given),85% (inactive)
13,CCc1ccc(NC(=O)Cn2ncc3c(C)n(Cc4cccc(Cl)c4)c(C)c3c2=O)cc1,86% (inactive)
14,Cc1ccc(CNC(=O)CSCc2ccc(F)cc2)cc1,101% (inactive)
15,COc1ccc(C2C=C(c3ccc(F)cc3)Nc3nc(-c4ccc(Cl)cc4)nn32)cc1 (stereo not given),105% (inactive)
16,CC1CCCc2sc3nc(SCC(=O)c4ccc(Br)cc4)nc(N)c3c21 (stereo not given),66% (inactive)
17,CC1Cc2cc(S(=O)(=O)CCC(=O)NCc3ccccc3Cl)ccc2N1C(=O)C1CC1 (stereo not given),72% (inactive)
18,Cc1ccc(Cn2cc(S(=O)(=O)c3cccc(Cl)c3)c(=O)c3cc(F)c(N4CCOCC4)cc32)cc1,87% (inactive)
19,O=C(Nc1ccc(NC(=O)C2CC23CCC3)cc1)C1CC12CCC2 (stereo not given),118% (inactive)
20,COc1ccc(Cn2c(SCC(=O)Nc3ccc(OC)cc3)nc3ccccc32)cc1,85% (inactive)
21,COc1ccc(CNS(=O)(=O)c2cnc(N)nc2)cc1,-4% (active)
22,Cc1cccc(NC(=O)CSc2nc3ccccc3nc2N2CCCCC2)c1C,70% (inactive)
23,CC(C)c1ccc(NS(=O)(=O)c2ccc3[nH]cc(C(=O)NC4CCCC4)c(=O)c3c2)cc1,7% (active)

row,SMILES,survival
1,COc1ccccc1NC(=O)c1sc2nc(C)c(C(=O)Nc3ccc(C)cc3C)c(-c3ccccc3Cl)c2c1N,139% (inactive)
2,CC1CCN(C(=O)c2cc(-c3ccc(Cl)cc3)on2)CC1,85% (inactive)
3,CCc1c(C)nc(SCc2nc(-c3ccccc3)no2)[nH]c1=O,118% (inactive)
4,CCn1nc(CC(=O)Nc2nnc(CC(=O)N3CCCC3)s2)c2ccccc2c1=O,95% (inactive)
5,CC(=O)NC(C)c1nc2ccccc2n1Cc1ccccc1Cl (stereo not given),91% (inactive)
6,CC1CCN(CC2CCN(C(=O)NCc3ccc(F)cc3)CC2)CC1,78% (inactive)
7,COc1ccc(C(=O)Nc2ccc(-c3nnc4n3CCCCC4)cc2)cc1,-3% (active)
8,Cn1c(=O)c2c(nc3n(-c4ccc(O)cc4)c(-c4ccc(Br)cc4)cn23)n(C)c1=O,142% (inactive)
9,Cc1ccc(-c2nc(CCNC(=O)C(=O)Nc3c(C)cccc3C)cs2)cc1,0% (active)
10,COc1ccc(-c2nc3ccccc3o2)cc1NC(=O)C(C)Oc1ccc(Cl)cc1Cl (stereo not given),8% (active)
11,CCc1ccc(N2CCn3c2nc2c3c(=O)n(C/C=C/c3ccccc3)c(=O)n2C)cc1,79% (inactive)
12,Cc1ccc(CS(=O)(=O)c2ncc(Cl)c(C(=O)Nc3nc4ccc(C)cc4s3)n2)cc1,26% (inactive)
13,CC(Oc1ccc(F)cc1)C(=O)Nc1nc(-c2ccc(F)cc2)ns1 (stereo not given),-1% (active)
14,CC1CCN(S(=O)(=O)c2cc(C(=O)N3CCN(c4ccccc4F)CC3)n(C)c2)CC1,65% (inactive)
15,CCc1ccc(CNC(=O)C(C)n2ccc3cc(S(=O)(=O)N4CCCCCC4)ccc32)cc1 (stereo not given),75% (inactive)
16,CCC(C)NC(=O)C1CCN(C(=O)c2ccc(-n3ccc4ccccc43)s2)CC1 (stereo not given),55% (inactive)
17,Cc1cccc2sc(N(Cc3cccnc3)C(=O)CCS(=O)(=O)c3ccccc3)nc12,82% (inactive)
18,COC(=O)c1c(NC(=O)CCCOc2ccc(C)cc2)sc2c1C(C(=O)OC)CC2 (stereo not given),1% (active)
19,O=C(CCc1ccccc1)Nc1nnc(CCN2CCCCC2)s1,97% (inactive)
20,CCOc1cccc(C(=O)N(Cc2ccc(C)o2)C2CCS(=O)(=O)C2)c1 (stereo not given),90% (inactive)
21,O=C(Nc1ccccc1C(F)(F)F)C1(S(=O)(=O)c2ccc(Cl)cc2)CC1,94% (inactive)
